# Bioassay records deposited in PubChem by National Center for Advancing Translational Sciences (NCATS).
# The list is not random: actives were taken first. Their share in the collection is about 3.6%.
# D1 antagonist: antagonists of human D1 dopamine receptor. HEK293 TREx D1 cells, calcium flux, dopamine EC80; active compounds read low. activity change, negative = inhibition, % at 10 µM. 360,000 compounds, 3.2% hits. AID 504652; in the data active = activity change below about -30%
#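 Tetracycline-induced HEK293 T-REx cells with force-coupled D1 receptor were loaded with a no-wash calcium dye. Compound was added after a 10 s baseline and read kinetically for 180 s; EC80 dopamine was then added and calcium flux followed another 180 s.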
# TRHR enhancer: allosterically enhances the human TRH receptor; 360,000 compounds, 0.66% hits; TRHR cells, fluo-8 calcium fluorescence, EC20 TRH enhancement; enhancement, % at 2 µM; AID 493056; in the data active = enhancement above about 30%
# Target sequence (P34981 whole entry, looked up): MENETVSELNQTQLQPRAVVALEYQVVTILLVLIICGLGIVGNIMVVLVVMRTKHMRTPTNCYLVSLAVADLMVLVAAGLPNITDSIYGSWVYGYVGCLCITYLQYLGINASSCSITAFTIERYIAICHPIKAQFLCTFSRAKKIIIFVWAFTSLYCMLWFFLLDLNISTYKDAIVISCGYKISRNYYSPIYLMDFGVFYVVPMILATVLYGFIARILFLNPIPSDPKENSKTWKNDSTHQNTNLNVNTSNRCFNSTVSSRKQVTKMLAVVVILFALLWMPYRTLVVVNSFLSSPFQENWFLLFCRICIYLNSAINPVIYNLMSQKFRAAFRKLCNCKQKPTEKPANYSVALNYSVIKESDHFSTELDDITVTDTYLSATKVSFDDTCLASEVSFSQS
#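 TRHR-expressing cells loaded with fluo-8 calcium dye were read kinetically (ex 480/em 530) during compound addition, then stimulated with an EC20 of TRH (10 nM final). Enhancement of the Gq-mediated intracellular calcium response was scored.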
# D1 agonist: human D1 receptor agonism | HEK293 T-REx D1 cells, calcium flux, agonist mode | activation, % at 2 µM | 360,000 compounds, 1% hits
#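 Inducible HEK293 T-REx D1 cells, force-coupled to calcium signalling, were plated at 4000 cells/well with tetracycline and held overnight at 30 C. After no-wash calcium dye loading, compound-evoked calcium rise over 180 s flagged agonists.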
# TRHR agonist: TRH receptor (human) agonism. P34981. TRHR cells, calcium flux fluo-8, FDSS agonist mode. activation, % at 2 µM. 360,000 compounds, 0.18% hits. AID 493084
#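 TRHR-expressing cells, plated overnight in medium with 10% serum, were loaded with fluo-8 calcium dye at room temperature. After a 10 s baseline, library compound was pin-added and calcium release was recorded kinetically (ex 480/em 530) as agonist response.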
# LDHA inh: blocks human lactate dehydrogenase A; P00338; purified LDHA, NADH/diaphorase-resazurin fluorescence; active compounds read low; activity change, % (values are at about 110 or 230 µM); 480,000 compounds, 0.15% hits; AID 1347041; in the data active = activity change below about -30%
#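 Human LDH5 at 2 nM final in Tris HCl pH 7.4 with 0.06 mM NADH and 0.2 mM pyruvate, reacted 5 minutes at room temperature. Remaining NADH coupled via diaphorase/resazurin; resorufin fluorescence read at 0 and 20 minutes, normalized to enzyme-free and DMSO wells.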
# D1 PAM: potentiators of human D1 dopamine receptor. P21728. HEK293 TREx D1 cells, calcium flux, dopamine EC20 potentiation. potentiation, % at 10 µM. 360,000 compounds, 0.036% hits. AID 504651; in the data active = potentiation above about 30%
# Numbers stand for hits; i = inactive; nt = no result given; ! = a repeat was not active. Rule as the data show it, unless noted: active = activation above about 30%; inactive = the rest.
SMILES,D1 antagonist,TRHR enhancer,D1 agonist,TRHR agonist,LDHA inh,D1 PAM
CCC(=O)N1CCc2cc(S(=O)(=O)NCCC(=O)N3CCN(c4ccccc4)CC3)ccc21,i,i,i,i,i,i
Cc1ccc(-c2[nH]c3cc(C(N)=O)ccc3c(=O)c2O)cc1,-36,i,i,i,i,i
Cc1ccc(OCCOCCN2CCCCC2)c([N+](=O)[O-])c1,i,i,i,i,i,i
COc1ccc(OCCOC(=O)Cc2coc3cc(C)c(C)cc23)cc1,nt,nt,nt,nt,i,nt
Cc1[nH][nH]c(=O)c1C(c1c(C)[nH][nH]c1=O)c1cn(Cc2ccc(F)cc2)c2ccccc12,-32,i,i,i,i,i
CCN(CC)S(=O)(=O)c1ccc(NC(=S)NC(=O)CC(C)C)cc1,-33,i,i,i,i,i
CC(C1CCCCC1)C(C)(CCC(=O)O)CC(=O)O (stereo unspecified),nt,nt,nt,nt,i,nt
COC(=O)N/N=C/c1cc(N=Nc2ccccc2)ccc1O,-34,i,i,i,i,i
COc1ccc2[nH]c(=O)c(CN(C(=O)c3cccnc3)c3ccccc3)cc2c1,i,i,i,i,i,36
Cc1ccc2nc(C(=O)N3CCN(c4ccccc4F)CC3)cn2c1,nt,nt,nt,nt,i,nt
COCCN(C(=O)C1=COCCO1)c1c(N)n(Cc2ccccc2)c(=O)[nH]c1=O,i,i,i,i,i,i
COc1ccc(NC(=O)CCS(=O)(=O)c2nc(-c3cccs3)cc(C(F)(F)F)n2)cc1,i,i,i,i,i,i
O=C(CNC(=O)c1ccccc1)c1ccccc1,i,i,i,i,i,i
COc1cc(C)ccc1OCc1nnc(SCC(=O)N2CCc3ccccc3C2)n1C,nt,nt,nt,nt,i,nt
COc1cc(CN(CCc2c(C)[nH]c3ccc(C)cc23)C(=S)NC(C)(C)C)cc(OC)c1OC,i,i,30.2,i,i,i
CCOC(=O)C1=C(C)NC(SCC(=O)Nc2cc(C)on2)=C(C#N)C1c1cccs1 (stereo unspecified),-48,i,i,i,i,i
COc1ccc2[nH]c(=O)c(CN(Cc3cccnc3)C(=O)Nc3ccccc3)cc2c1,-37,i,i,i,i,i
O=C1CC(c2ccccc2)CC(O)=C1C=NCCCO (stereo unspecified),i,i,i,i,i,i
Cc1ccc(C(=O)NCC(=O)N/N=C/c2sccc2C)cc1[N+](=O)[O-],i,i,i,i,i,i
Cc1ccc(N=C2NC(=O)/C(=C/c3cccn3C)S2)cc1,i,i,i,i,i,i
COc1ccccc1NC(=O)Cn1nnc(-c2ccccc2NS(=O)(=O)c2ccccc2)n1,i,i,i,i,i,i
CC(=O)c1ccc(OCc2cc(C(=O)N3CCC(Oc4ccccc4C)CC3)no2)cc1,-52.5,i,i,i,i,i
Cc1cccc(C)c1OCc1cc(C(=O)N2CCC(c3ccncc3)CC2)no1,-41.9,i,i,i,i,i
CCCC[N+](CCCC)(CCCC)CCCC,nt,nt,nt,nt,i,nt
CCn1c(SCC(=O)NCc2ccc(OC)c(OC)c2)nnc1-c1cccs1,nt,nt,nt,nt,i,nt
SMILES,D1 antagonist,TRHR enhancer,D1 agonist,TRHR agonist,LDHA inh,D1 PAM
Cc1ccc(NS(=O)(=O)c2ccc3c(c2)[C@H]2C=CC[C@H]2[C@@H](c2ccc(F)cc2)N3)cc1C,i,i,i,i,i,i
O=C(NCc1ccccc1)c1cc(C2CC2)nc2ccccc12,nt,nt,nt,nt,i,nt
CCOc1ccc2c(c1)cc(C(=O)Nc1cccc(C)c1)n2C,nt,nt,nt,nt,i,nt
CSc1ncccc1C(=O)NNC(=O)c1ccc(NS(=O)(=O)c2cccs2)cc1,-45,i,i,i,i,i
Cc1ccc(-n2c(SCc3ccccc3C)nc3[nH]ncc3c2=O)cc1C,-78.2,i,i,i,i,i
COc1cc(Cl)cc(/C=C/c2ccc3ccccc3n2)c1OC(C)=O,i,i,i,i,i,i
CN(C)c1ccc(C2C3CCCc4ccccc4C3=NN2C)cc1 (stereo unspecified),i,i,i,i,i,i
C[C@@H]1CN([C@H](C)CO)C(=O)CCCn2cc(nn2)CO[C@H]1CN(C)S(=O)(=O)c1ccc2ccccc2c1,nt,nt,nt,nt,-34.2,nt
CC(=O)c1ccc(OCc2cc(C(=O)N3CCOCC3)no2)cc1,i,i,i,i,i,i
O=C(NCc1ccccc1)C(=O)Nc1nccs1,i,34.4,i,i,i,i
